Out of some 340,000 compounds screened, about 5,100 (1.5%) were called active. This excerpt belongs to a sample that is enriched for actives. A number with no mark means an inactive call.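 How the source made its calls: active means mean Tm shift, scaled 0 neutral to 100 positive control, at about 1.3% or above, every replicate too (limit read from the data); inconclusive means no clear call, values can overlap the other calls; inactive means the rest.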
Biological target: Fibroblast growth factor 22 (Homo sapiens) (UniProt Q9HCT0)
Sequence (Q9HCT0 whole entry, looked up): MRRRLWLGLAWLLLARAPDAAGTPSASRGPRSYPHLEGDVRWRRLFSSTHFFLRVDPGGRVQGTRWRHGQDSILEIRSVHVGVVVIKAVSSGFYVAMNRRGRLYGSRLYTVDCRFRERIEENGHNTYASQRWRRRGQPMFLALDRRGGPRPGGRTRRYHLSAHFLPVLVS
Assay: FGF22 ligand-induced thermal stabilization – biophysical, thermal shift, single point, FGF22 synaptogenesis inhibitor project, primary screen (AID 651658)
Conditions: recombinant FGF22 thermal shift, SYPRO orange fluorescence; at 9.99 µM; hits give high values; percent of sucrose octasulfate shift, DMSO zero

SMILES	activity (Tm shift, normalised)
COc1cccc(NC(=O)C/C(C)=N/NC(=O)C2CCCCC2)c1	-0.252%
COc1cccc(C2CC(c3ccccc3)=NN2S(=O)(=O)c2ccccc2)c1OC (configuration not stated)	44% (active)
C=CCn1cc(-c2cccc(C(F)(F)F)c2)cc(C#N)c1=O	42.9% (active)
OC[C@H]1[C@H](c2ccc(-c3ccccc3F)cc2)[C@H]2CN(Cc3cncnc3)CCCCN21	0.4%
CO[C@@H]1CC[C@H]2CCN(C)C(=O)[C@@H](C)CN(C)C(=O)c3cccc(C#N)c3OC[C@@H]1O2	-0.102%
COc1cccc(C(=O)n2ccc(-c3cccs3)n2)c1	-0.099%
O=c1ccnc(Nc2ccc(Cl)cc2)[nH]1	0.494%
O=C(C[C@H]1CC[C@@H]2[C@H](COC[C@@H](O)CN2Cc2cccc(-c3ccncc3)c2)O1)N1CCOCC1	0.256%
C[C@@H]1CCCCO[C@H](CN(C)S(=O)(=O)c2ccccc2)[C@@H](C)CN([C@@H](C)CO)C(=O)c2cc(NS(=O)(=O)c3ccccc3)ccc2O1	-0.644%
CCN(CC)C(=O)N(CC)Cc1ccccc1	43.4% (active)
CN(C)C(=O)C[C@@H]1CC[C@H](NC(=O)NC2CCCC2)[C@H](CO)O1	-0.148%
Cc1ccc(S(=O)(=O)NCC(=O)NNC(=O)c2ccc(Br)cc2)cc1C	43.7% (active)
O=C1c2cccc3c([N+](=O)[O-])ccc(c23)C(=O)N1CC1CCCO1 (configuration not stated)	0.06%
O=C(COC(=O)/C=C/c1ccc(Cl)cc1)NC1CCS(=O)(=O)C1 (configuration not stated)	0.02%
COc1ccc(C[C@@H]2CCc3cnnn3COC[C@H](c3ccccc3)NC2=O)cc1	0.006%
CCCCn1c(N)c(N(CC)C(=O)/C=C/c2ccco2)c(=O)[nH]c1=O	0.345%
O=C(Nc1ccccc1Cl)N1CCN(c2ccc3nncn3n2)CC1	0.014%
C[C@@H]1CCCCO[C@@H](CN(C)C(=O)C2CCCCC2)[C@H](C)CN([C@H](C)CO)C(=O)c2cc(NC(=O)c3ccccc3)ccc2O1	-0.449%
O=C(Nc1ccc(C(F)(F)F)cc1)N[C@@H]1CC[C@@H](CCNC(=O)c2ccccc2F)O[C@H]1CO	0.08%
COc1ccc(Cn2c(-c3ccc(Cl)cc3)c[n+]3ccccc23)cc1	44% (active)
CO[C@@H]1CN(C)C(=O)c2ccc(NC(=O)Nc3c(C)noc3C)cc2OC[C@H](C)N(CC2CC2)C[C@H]1C	0.073%
Cc1ccc(-c2ccc3c(c2)O[C@H](CN(C)C(=O)CC2CC2)[C@@H](C)CN([C@H](C)CO)S3(=O)=O)cc1	-0.566%
